GDH-TPI counter-1 – inhibits GDH-TPI coupling enzymes, artifact for Mtb FBA screen. inhibition, % at 4.8 µM. AID 588335. actives 1.2% (n = 360,000). GDH-TPI coupled enzyme counterscreen, NADH absorbance;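 note: 0% = DMSO wells and 100% = wells lacking the enzyme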
Mtb bLac sens – beta-lactam sensitization of Mtb H37Rv; inhibition, % at 25 µM; actives 0.27% (n = 330,000); AID 434955; M. tuberculosis H37Rv growth with meropenem, percent inhibition; call rule not given here;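 note: growth measured after seven days incubation then overnight dye step; 0% = bacteria only wells and 100% = bacteria with antibiotic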
CCHFV vOTU inh – blocks the CCHF virus ovarian tumor domain protease. CCHFV vOTU protease, Pep-AMC fluorescence. inhibition, % at 11.5 µM. actives 0.55% (n = 370,000); note: 0% = vehicle wells with enzyme and 100% = no enzyme wells
FBA Mtb inh – Mtb fructose-bisphosphate aldolase inhibition; purified M. tuberculosis FBA, fluorescence read-out; P9WQA3; inhibition, % at 1 µM; AID 588726; actives 2.3% (n = 360,000); in the data active = inhibition above about 27%;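 note: 0% = vehicle and 100% = reference inhibitor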
RecA splice inh – blocks M. tuberculosis RecA intein splicing. cell-free RecA intein splicing, fluorescence. inhibition, % (no concentration beside the values). actives 0.75% (n = 290,000). AID 2221; in the data active = inhibition above about 30%;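 note: 0% = vehicle wells and 100% = reference inhibitor control wells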
Mtb FBA confirm – confirmation of M. tuberculosis fructose-bisphosphate aldolase inhibitors. shares compounds with FBA Mtb inh. inhibition, % at 1 µM. AID 651616. actives 78% (n = 5,600). purified M. tuberculosis FBA, fluorescence read-out; in the data active = inhibition above about 27%;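 note: 0% = vehicle wells and 100% = reference inhibitor wells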
GDH-TPI counter-2 – GDH-TPI inhibition counter-screen for FBA inhibitors | shares compounds with FBA Mtb inh | GDH-TPI coupled enzyme counterscreen, fluorescence | inhibition, % at 1 µM | actives 81% (n = 5,600); in the data active = inhibition above about 10%
Starred values were filed as active, the others as inactive; i = inactive; nt = no result shown; + = active, no number. Rows were chosen to be rich in hits. Some 4.2% of all compounds tested hit in one or more screens of this group. Cut-off read from the data, not from the text of the source, unless noted: active = inhibition above about 30%; inactive = the rest.

SMILES | GDH-TPI counter-1 | Mtb bLac sens | CCHFV vOTU inh | FBA Mtb inh | RecA splice inh | Mtb FBA confirm | GDH-TPI counter-2
CCC(=O)Nc1cccc(-c2nc3ccc(C)cc3o2)c1 | 4 | 14 | -1 | 32* | 1 | 115* | 99*
COC(=O)c1ccc(C(=O)OC)c(NC(=S)N2CCN(c3cccc(Cl)c3)CC2)c1 | -2 | 71 | -31 | 20 | 3 | nt | nt
Cc1c(OC(C)C(=O)O)ccc2c(-c3ccccc3)cc(=O)oc12 (stereo unspecified) | 19 | -2 | 2 | 35* | -3 | 55* | 39*
CC1=CC(c2ccccc2)n2nc(NS(=O)(=O)c3ccc(C)cc3)nc2N1 (stereo unspecified) | 14 | -1 | -40 | 49* | nt | 22 | 15*
O=C(NCCc1cn2ccccc2n1)C1CCCCC1 | 4 | 6 | -4 | 27* | 2 | 109* | 80*
CC1CCC(N2CCN(S(C)(=O)=O)CC2)CC1 (stereo unspecified) | 6 | 8 | 2 | 56* | 1 | 110* | 102*
COc1ccccc1NC(=O)CCN1C(=O)c2ccccc2C1=O | 0 | -3 | 1 | 2 | -2 | nt | nt
COc1ccc(-c2cc(C(F)F)n3ncc(C(=O)N4CCc5ccccc5C4)c3n2)cc1 | 8 | 46 | -29 | 30* | -2 | 83* | 76*
COC(=O)c1cc(-c2cccc(OCc3ccccc3)c2)c(=O)n2c1CCC2 | nt | nt | 7 | nt | nt | nt | nt
CCN(CC)CCn1c2c(c(SCC(=O)Nc3ccccc3Cl)nc1=O)CCC2 | 4 | -18 | 2 | 1 | -1 | nt | nt
COCCNC(=O)CCc1c(C)nc2c(c(C)nn2-c2ccc(C)c(C)c2)c1C | -1 | -3 | 11 | 43* | 2 | 74* | 56*
S=c1[nH]nc(-c2n[nH]c3c2CCC3)n1N=Cc1ccc(OCc2ccccc2)cc1 | nt | nt | 1 | nt | nt | nt | nt
COc1ccc(-c2nc3ccc(C)cn3c2Cc2cccc(F)c2)cc1OC | nt | nt | -4 | 59* | nt | 66* | 65*
Nc1c(N(Cc2ccco2)C(=O)COc2ccc(Cl)cc2)c(=O)[nH]c(=O)n1Cc1ccccc1 | -8 | nt | 16 | 4 | nt | nt | nt
CN1CCN(c2c(F)cc3c(=O)c(C(=O)O)cn4c3c2SCC4)CC1 | 15 | 100 | -52 | 28* | -2 | + | +
O=c1cc(-c2ccco2)oc2ccccc12 | 28 | nt | -43 | 86* | nt | 7 | 2
CCC(=O)Nc1c(-c2ccc3ccccc3c2)nc2ccccn12 | 15 | 0 | -33 | 50* | -1 | 62* | 75*
O[C@H](COc1cccc(Br)c1)CN1CCC(C(O)(c2ccccc2)c2ccccc2)CC1 | nt | nt | -2 | nt | nt | nt | nt
c1cc(-c2cnc3cccnn23)c2cccnc2c1 | 16 | nt | -14 | 38* | nt | 127* | 115*
COc1ccc(-c2nc3nc(SC)nn3cc2C)cc1F | 1 | -3 | -13 | 16 | -3 | nt | nt
Cc1csc2nc(=O)c3ccccc3n12 | 5 | nt | -8 | 49* | 2 | + | 175*
CC(=O)NN1C(=O)c2ccccc2NC1c1ccco1 (stereo unspecified) | -2 | -1 | -50 | 32* | 1 | 39* | 23*
CCN(Cc1ccccc1)C(=O)CCCN1C(=O)COc2ccc(C)cc21 | nt | nt | -4 | nt | nt | nt | nt
Cc1ccccc1-c1nnc(-c2ccccc2)o1 | -2 | 66 | -5 | 3 | 4 | nt | nt
Cc1ccc(C(=O)N(CC(C)C)c2c(N)n(Cc3ccccc3)c(=O)[nH]c2=O)o1 | 7 | 5 | -11 | 3 | 1 | nt | nt
OC[C@@H]1CCCN1Cc1cn(-c2ccccc2)nc1-c1ccc2c(c1)OCO2 | 23 | -4 | 2 | 29* | -18 | 54* | 35*
COc1ccc(-c2c[n+](CC(=O)c3ccccc3)c3n2CCCCC3)cc1 | 5 | -11 | 0 | 1 | 1 | nt | nt
FC(F)(F)c1cc(-c2ccccc2)nc2ncnn12 | 1 | 2 | -15 | 34* | 0 | 0 | -3
c1cncc(-c2noc(-c3cccc4ccccc34)n2)c1 | 4 | 50 | 21 | 28* | 1 | 22 | 20*
